Measured values as given in PubChem BioAssay (NCATS).
Results filed as inconclusive are left out. Entries that show only a call come without a potency. Calls of active or inactive are those of the source. Calls come from the whole dose curve; as a rule, active = well fitted cell-killing curve with a large enough effect; inconclusive = small, poorly fitted or top-dose-only effect, or effect the other way; inactive = no such curve, though single readings can be large or run the other way.

Test: Quantitative High-Throughput drug screen in 47 multiple myeloma cell lines against the NCATS MIPE library collection: LP1_DSMZ cell viability assay (AID 1918982); note: nearly all actives have a fitted effect of over 35% in size
Details: LP1 myeloma viability, CellTiter-Glo ATP luminescence, 48 h; series mostly up to 45.8 µM
Source text: PI: Beverly A. Mock Ph.D.
Laboratory of Cancer Biology and Genetics,
Center for Cancer Research, National Cancer Institute,
National Institute of Health, Bethesda, Maryland
Drug resistance and disease progression are common in multiple myeloma (MM) patients, underscoring the need for new therapeutic combinations. […] We hypothesized that effective combinations would reduce MYC expression and enhance p16 activity. […] These preclinical data identify potentially useful drug combinations for evaluation in drug-resistant MM and reveal potential mechanisms of combined drug sensitivity.
Described herein is the primary MIPE qHTS used to cherrypick compounds. Validated compounds were then further tested for potential synergistic activiy.
[1] Peat TJ, Gaikwad SM, Dubois W, Gyabaah-Kessie N, Zhang S, Gorjifard S, Phyo Z, Andres M, Hughitt VK, Simpson RM, Miller MA, Girvin AT, Taylor A, Williams D, D'Antonio N, Zhang Y, Rajagopalan A, Flietner E, Wilson K, Zhang X, Shinn P, Klumpp-Thomas C, McKnight C, Itkin Z, Chen L, Kazandijian D, Zhang J, Michalowski AM, Simmons JK, Keats J, Thomas CJ, Mock BA. Drug combinations identified by high-throughput screening promote cell cycle transition and upregulate Smad pathways in myeloma. Cancer Lett. 2023 Aug 1;568:216284. doi: 10.1016/j.canlet.2023.216284. Epub 2023 Jun 24. PMID: 37356470; PMCID: PMC10408729.
SEQUENCE No. (e.g., 1, 2, 3, etc.); […] (e.g., Cells, Incubation, Reagent, etc.); VALUE and DESCRIPTION.
1; Cells; 5 uL; white, solid bottom 1536-well Greiner assay plate.
2; Compounds; 23 nL; Kalypsis pin tool (Wako USA) equipped with a 1536-well pin head to transfer to the assay plates.
3; Incubation; 48 hours; 37C incubation.
4; Reagent;5uL; CellTiter Glo (Promega).
5; Detector; 425V; Luminescence; Viewlux PerkinElmer.
NOTES (numbers refer to Sequence numbers above)
1. The cell-based screening methods employed in this study were like those previously published. Briefly, the corresponding myeloma cell lines were screened in 1,536-well plates with 500 cells, 5-uL per well for inhibition of cell viability (assessed by measuring ATP levels with CellTiterGlo).
2. NCATS MIPE 4.0 library of approved and investigational drugs were added using the Kalypsis pin tool. Wells treated with DMSO only for 100% viability and media only for 0% viability were used as controls.
3. The assay plates were covered and incubated for 48 hours in a 37C, 5% CO2 incubator with controlled humidity.
4. After 48 hours, CellTilter-GloTM luminescent substrate mix (Promega) reagent was added to the assay plate and plates we incubated for 5 min at room temperature.
5. Signal was measured as median relative luminescence units on a ViewLux (PerkinElmer) multiplate reader.
[1] Heske CM, Davis MI, Baumgart JT, Wilson K, Gormally MV, Chen L, Zhang X, Ceribelli M, Duveau DY, Guha R, Ferrer M, Arnaldez FI, Ji J, Tran HL, Zhang Y, Mendoza A, Helman LJ, Thomas CJ. Matrix Screen Identifies Synergistic Combination of PARP Inhibitors and Nicotinamide Phosphoribosyltransferase (NAMPT) Inhibitors in Ewing Sarcoma. Clin Cancer Res. 2017 Dec 1;23(23):7301-7311. doi: 10.1158/1078-0432.CCR-17-1121. Epub 2017 Sep 12. PMID: 28899971; PMCID: PMC6636827.
Potency is the fitted concentration of half-maximal effect.

Row | SMILES | Potency
1 | Cc1[nH]c(C=C2C(=O)Nc3ccc(S(=O)(=O)Cc4c(Cl)cccc4Cl)cc32)c(C)c1C(=O)N1CCC[C@H]1CN1CCCC1 | 23.5 µM (active)
2 | CO[C@H]1C[C@@H]2CC[C@@H](C)[C@@](O)(O2)C(=O)C(=O)N2CCCC[C@@H]2C(=O)O[C@H]([C@@H](C)C[C@@H]2CC[C@H](O)[C@H](OC)C2)CC(=O)[C@H](C)C=C(C)[C@@H](O)[C@@H](OC)C(=O)[C@H](C)C[C@H](C)C=CC=CC=C1C | inactive
3 | O=C(O)CCC1CCC(c2cc(F)ccc2F)(S(=O)(=O)c2ccc(Cl)cc2)CC1 (stereo not given) | inactive
4 | CC1(C)CCC(CN2CCN(c3ccc(C(=O)NS(=O)(=O)c4ccc(NCC5CCOCC5)c([N+](=O)[O-])c4)c(Oc4cnc5[nH]ccc5c4)c3)CC2)=C(c2ccc(Cl)cc2)C1 | 18.7 µM (active)
5 | COC(=O)C1=CO[C@@H](O)[C@@H]2C(CO)=CC[C@@H]12 | inactive
6 | O=C(O)c1ccccc1C(=O)Nc1ccc(-c2ccccc2)cc1 | inactive
7 | Clc1ccc(C(c2ccc(Cl)cc2)n2cc[n+](CC(OCc3ccc(Cl)cc3Cl)c3ccc(Cl)cc3Cl)c2)cc1 (stereo not given) | 18.7 µM (active)
8 | Nc1ncnc2c1nc(Cl)n2[C@@H]1O[C@H](CO)[C@@H](O)[C@@H]1O | 20.9 µM (active)
9 | C[C@H]1[C@H](NC(=O)C(=NOC(C)(C)C(=O)O)c2csc(N)n2)C(=O)N1S(=O)(=O)O | inactive
10 | CC(=Cc1ccccc1)C=C1SC(=S)N(CC(=O)O)C1=O | inactive
11 | CO[C@H]1C(=O)[C@]2(C)[C@@H](OC)C[C@H]3OC[C@@]3(OC(C)=O)[C@H]2[C@H](OC(=O)c2ccccc2)[C@]2(O)C[C@H](OC(=O)[C@H](O)[C@@H](NC(=O)OC(C)(C)C)c3ccccc3)C(C)=C1C2(C)C | inactive
12 | COc1ccc2c(Oc3ccc(NC(=O)c4c(C)n(CC(C)(C)O)n(-c5ccccc5)c4=O)nc3)ccnc2c1 | inactive
13 | COc1cc2ncnc(Nc3ccc(F)c(Cl)c3)c2cc1OCCCN1CCOCC1 | 48.1 µM (active)
14 | CCC(=O)NC[C@H](Cc1ccc(OCCc2nc(-c3ccccc3)oc2C)cc1)NC(C)=CC(=O)c1ccc(C(F)(F)F)cc1 | 18.7 µM (active)
15 | COc1cccc([C@@H](C)NCCCc2ccccc2Cl)c1 | inactive
16 | CC(C)(Cc1ccc2ccccc2c1)NC[C@@H](O)COc1cccc(Cl)c1C#N | inactive
17 | Cc1ccc(C(=O)Nc2cccc(C(F)(F)F)c2)cc1Nc1nc(-c2cccnc2)nc2c1cnn2C | 16.6 µM (active)
18 | C[C@H](NC(=O)c1sccc1OCc1ccc(Cl)cc1)c1ccccc1 | 16.6 µM (active)
19 | O=C(O)c1ccc(-c2c[nH]c3ncc(-c4ccccc4)cc23)cc1C1CCCC1 | inactive
20 | Cc1nnc(C(C)C)n1C1C[C@H]2CC[C@@H](C1)N2CC[C@H](NC(=O)C1CCC(F)(F)CC1)c1ccccc1 (stereo not given in full) | inactive

Row | SMILES | Potency
21 | CNC1CCC(N(Cc2cccc(-c3ccncc3)c2)C(=O)c2sc3c(F)ccc(F)c3c2Cl)CC1 (stereo not given) | 23.5 µM (active)
22 | CO[C@H]1C=CC=C(C)C(=O)NC2=CC(=O)C(NCCN(C)C)=C(C[C@@H](C)C[C@H](OC)[C@@H](O)[C@@H](C)C=C(C)[C@@H]1OC(N)=O)C2=O | 0.418 µM (active)
23 | CC(C)C[C@H](CC(=O)O)C(=O)N[C@@H](Cc1c[nH]c2ccccc12)C(=O)N[C@@H](C)c1ccccc1 | inactive
24 | Clc1ccc(-c2nc3sccn3c2C=NOCc2ccc(Cl)c(Cl)c2)cc1 | inactive
25 | CO[C@H]1C[C@@H]2CC[C@@H](C)[C@@](O)(O2)C(=O)C(=O)N2CCCC[C@@H]2C(=O)O[C@H]([C@H](C)C[C@@H]2CC[C@H](OCCO)[C@H](OC)C2)CC(=O)[C@H](C)C=C(C)[C@@H](O)[C@@H](OC)C(=O)[C@H](C)C[C@H](C)C=CC=CC=C1C | inactive
26 | NC1CCC(Nc2nc(Nc3ccc(C(=O)N4CCCCC4)cc3)c3ncn(-c4cccc(F)c4)c3n2)CC1 (stereo not given) | inactive
27 | c1cc(-c2sc(-c3ccncc3)c(-c3ccncc3)c2-c2ccncc2)ccn1 | inactive
28 | N#CC1(c2ccc(NC(=O)c3cccnc3NCc3ccncc3)cc2)CCCC1 | 16.6 µM (active)
29 | CC1(C)Cc2c(sc(NC(=S)NC(=O)c3ccccc3)c2C(=O)O)CO1 | inactive
30 | O=C(Nc1c(Cl)cncc1Cl)c1ccc(OC(F)F)c(OCC2CC2)c1 | inactive
31 | C[C@]12CC[C@@H]3c4ccc(O)cc4C[C@@H](CCCCCCCCCS(=O)CCCC(F)(F)C(F)(F)F)[C@H]3[C@H]1CC[C@H]2O (stereo not given in full) | 11.8 µM (active)
32 | CCC(CC)[C@H](NC(C)=O)[C@@H]1[C@H](O)[C@@H](C(=O)O)C[C@@H]1N=C(N)N | inactive
33 | O=C1c2c(O)cc(O)cc2O[C@H](c2cc(O)c(O)c(O)c2)[C@H]1O | 20.9 µM (active)
34 | CN(C)c1cc(NC(=O)CNC(C)(C)C)c(O)c2c1C[C@@H]1C[C@H]3[C@H](N(C)C)C(=O)C(C(N)=O)=C(O)[C@@]3(O)C(=O)C1=C2O | inactive
35 | COc1ccc(-c2coc3cc(O)ccc3c2=O)cc1 | inactive
36 | OC[C@H]1O[C@@H](n2cnc3c2NC=NC[C@@H]3O)C[C@H]1O | inactive
37 | CO[C@H]1C[C@@H]2CC[C@@H](C)[C@@](O)(O2)C(=O)C(=O)N2CCCC[C@@H]2C(=O)O[C@H]([C@H](C)C[C@@H]2CC[C@H](OP(C)(C)=O)[C@H](OC)C2)CC(=O)[C@H](C)C=C(C)[C@@H](O)[C@@H](OC)C(=O)[C@H](C)C[C@H](C)C=CC=CC=C1C | inactive
38 | COc1ccc2c3c1OC1C[C@@H](O)C=C[C@@]31CCN(C)C2 (stereo not given in full) | inactive
39 | Nc1ncnc2ccccc12 | inactive
40 | N#Cc1ccc(NC(=O)Nc2ccccc2Br)c2n[nH]nc12 | inactive
